Reference: article PMC5540273 (PLoS ONE, 2017)
Read-outs that look alike come from different tables or passages of the source.

Columns and labels:
[1] = test system: T1, GRK2; conditions: concentration: 1 μM, replicates: in singlicate; n = 1
T1 construct: gene ADRBK1

[2] = test system: T2, GRK3; conditions: concentration: 1 μM, replicates: in singlicate; n = 1
T2 construct: gene ADRBK2

[3] = test system: GRK4; conditions: concentration: 1 μM, replicates: in singlicate; n = 1
[4] = test system: GRK7; conditions: concentration: 1 μM, replicates: in singlicate; n = 1
[5] = test system: GSK3A; conditions: concentration: 1 μM, replicates: in singlicate; n = 1
[6] = test system: GSK3B; conditions: n = 1
[7] = test system: T3, HASPIN; conditions: concentration: 1 μM, replicates: in singlicate; n = 1
T3 construct: gene GSG2

[8] = test system: HCK; conditions: concentration: 1 μM, replicates: in singlicate; n = 1
[9] = test system: HIPK1; conditions: concentration: 1 μM, replicates: in singlicate; n = 1
[10] = test system: HIPK2; conditions: concentration: 1 μM, replicates: in singlicate; n = 1
[11] = concentration: 1 μM, replicates: in singlicate
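Note: KINOMEscan kinase panel screen.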

SMILES | %Inh [1] | %Inh [2] | %Inh [3] | %Inh [4] | %Inh [5] | %Inh [6, 11] | %Inh [7] | %Inh [8] | %Inh [9] | %Inh [10] | %Inh ([6]; 1 µM)
COc1cc2ncn(-c3cc(OCCCc4ccccc4)c(C(N)=O)s3)c2cc1OC [GSK205189] | 0% | 0% | 13% | 0% | 10% | 0% | 0% | 4% | 9% | 0% | –
CCC(=O)c1c(-c2ccccc2)c2cc(Cl)ccc2c(=O)n1Cc1ccc(C(=O)O)cc1 | 0% | 0% | 16% | 0% | 3% | 0% | 42% | 0% | 10% | 0% | –
Cc1ccccc1COc1cc(-n2cnc3cc(Cl)ccc32)sc1C(N)=O [GW813349] | 0% | 0% | 2% | 0% | 17% | 14% | 16% | 11% | 30% | 24% | –
COC(=O)c1c(-c2ccccc2)c2cc(Br)ccc2c(=O)n1Cc1ccc(S(C)(=O)=O)cc1 | 14% | 0% | 0% | 35% | 0% | 19% | 31% | 9% | 33% | 18% | –
CCCC(=O)Nc1n[nH]c2ncc(-c3cccc4ccccc34)cc12 [SB-642057] | 0% | 0% | 0% | 0% | 87% | – | 0% | 1% | 0% | 0% | 33%
O=C(Nc1n[nH]c2nc(-c3ccccc3)c(Br)cc12)C1CC1 [SB-708998] | 12% | 0% | 14% | 0% | 90.3% | – | 0% | 0% | 0% | 0% | 15%
Nc1n[nH]c2nnc(-c3ccccc3)c(-c3ccccc3)c12 [GW554060] | 0% | 44% | 6% | 0% | 91% | – | 10% | 0% | 50% | 86% | 42%
Cc1nn2c(=O)cc(N3CCOCC3)nc2n1Cc1cccc(Cl)c1Cl [GSK2342769] | 0% | 83% | 2% | 0% | 10% | 13% | 8% | 0% | 0% | 0% | –
Cc1cccc(-c2nc(Nc3ccc4c(cnn4C)c3)c3ccccc3n2)n1 [GW876731] | 16% | 5% | 0% | 15% | 18% | 0% | 11% | 0% | 0% | 14% | –
Cc1ccc(-c2ccc3c(ccc4sc5c(c43)NC[C@@H](C)N=C5N(C)C)n2)cn1 | 0% | 1% | 0% | 0% | 0% | 0% | 23% | 14% | 0% | 0% | –
Cc1nnc(-c2ccc3ncn(-c4ccc(S(C)=O)cc4)c3c2)o1 (centres unmarked) | 0% | 0% | 0% | 0% | 74% | 36% | 0% | 13% | 28% | 10% | –
Cc1cc(Nc2nc(-c3cccc(C)n3)nc3ccccc23)ccn1 [GW872411] | 0% | 0% | 35% | 0% | 0% | 0% | 0% | 7% | 0% | 0% | –
C[C@@H]1CC[C@H](C(=O)NC2CCCCC2)CN1c1cc(-c2ccc3c(N)n[nH]c3c2)nc(N)n1 [GSK2291363] | 0% | 32% | 45% | 0% | 5% | 17% | 2% | 0% | 9% | 0% | –
Nc1nc(N)c2nc(-c3ccccc3)[nH]c2n1 [SKF-12778] | 13% | 9% | 18% | 4% | 0% | 0% | 0% | 3% | 5% | 11% | –
COc1ccc(CNC(=O)NC2CCN(c3ccnc(Nc4ccc(F)cc4)n3)C2)cc1 (centres unmarked) [GSK1379706] | 0% | 51% | 19% | 0% | 23% | 1% | 32% | 0% | 19% | 13% | –
CCn1c(-c2ccoc2)nc2cnccc21 [SB-733887] | 0% | 0% | 0% | 93.9% | 35% | 22% | 37% | 0% | 0% | 0% | –
COc1cc(OC)cc(-c2cc3cnc(N)nc3nc2NC(=O)NC(C)(C)C)c1 | 0% | 0% | 13% | 9% | 0% | 0% | 0% | 0% | 15% | 0% | –
Cc1nc(N(C)[C@H]2CN(C(=O)CC#N)CC[C@H]2C)c2cc[nH]c2n1 | 0% | 0% | 0% | 0% | 9% | 0% | 0% | 0% | 6% | 0% | –
COc1cc2ncn(-c3cc(OCc4ccncc4)c(C(N)=O)s3)c2cc1OC [GSK336313] | 0% | 0% | 0% | 0% | 15% | 7% | 0% | 0% | 15% | 0% | –
O=c1cc(N2CCOCC2)nc2n(Cc3ccc(F)c(Cl)c3)ccn12 [GSK2297099] | 0% | 0% | 0% | 0% | 0% | 8% | 0% | 0% | 7% | 0% | –
